# Laboratory results reported in PubChem BioAssay AID1159580 (chemical genetic matrix, 2015).
# In all, about 5,500 compounds went through this assay and about 2,000 (36%) were called active. Roughly 18% stayed inconclusive and do not appear here. The list shows a part of the results. Unmarked numbers belong to inactive results. Rule as the data show it: active = normalized growth mostly below about 0.91 (no sharp cut-off); inconclusive = no clear call, values can overlap the other calls; inactive = mostly above about 0.92.
# Assay: chemical genetic growth profiling, strain panel (AID 1159580);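 also: tested at 20 µM; growth read once vehicle control cultures reached saturation at 30 °C; 1 = growth at the plate median or of vehicle wells; lower values mean less growth of the strain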
# Conditions: S. cerevisiae deletion strains, growth OD
# [1] = locus YAR019C, strain CDC15, stronger effect = lower value
# [2] = locus YBL105C, strain PKC1, stronger effect = lower value
# [3] = locus YBR135W, strain CKS1, stronger effect = lower value
# [4] = locus YBR136W, strain MEC1, stronger effect = lower value
# [5] = locus YBR160W, strain CDC28, stronger effect = lower value
# [6] = locus YDL017W, strain CDC7, stronger effect = lower value
# [7] = locus YDL028C, strain MPS1, stronger effect = lower value
# [8] = locus YDL101C, strain DUN1, stronger effect = lower value
# [9] = locus YDL108W, strain KIN28, stronger effect = lower value
# [10] = locus YDL132W, strain cdc53, stronger effect = lower value
# [11] = locus YDL214C, strain PRR2, stronger effect = lower value
# [12] = locus YDR052C, strain DBF4, stronger effect = lower value
# [13] = locus YDR054C, strain cdc34, stronger effect = lower value
# [14] = locus YDR226W, strain ADK1, stronger effect = lower value
# [15] = locus YDR477W, strain SNF1, stronger effect = lower value
# [16] = locus YER123W, strain YCK3, stronger effect = lower value
# [17] = locus YER133W, strain GLC7, stronger effect = lower value
# [18] = locus YFL009W, strain cdc4, stronger effect = lower value
# [19] = locus YFL029C, strain CAK1, stronger effect = lower value
# [20] = locus YFR003C, strain YPI1, stronger effect = lower value
# [21] = locus YFR019W, strain FAB1, stronger effect = lower value
# [22] = locus YFR028C, strain CDC14, stronger effect = lower value
# [23] = locus YGR040W, strain KSS1, stronger effect = lower value
# [24] = locus YGR052W, strain FMP48, stronger effect = lower value
# [25] = locus YGR092W, strain DBF2, stronger effect = lower value
# [26] = locus YHR030C, strain SLT2, stronger effect = lower value
# [27] = locus YHR079C, strain IRE1, stronger effect = lower value
# [28] = locus YHR082C, strain KSP1, stronger effect = lower value
# [29] = locus YHR205W, strain SCH9, stronger effect = lower value
# [30] = locus YIL147C, strain SLN1, stronger effect = lower value
# [31] = locus YJL095W, strain BCK1, stronger effect = lower value
# [32] = locus YJL128C, strain PBS2, stronger effect = lower value
# [33] = locus YJL157C, strain FAR1, stronger effect = lower value
# [34] = locus YJR016C, strain ILV3, stronger effect = lower value
# [35] = locus YJR066W, strain TOR1 (second series), stronger effect = lower value
# [36] = locus YJR066W, strain TOR1, stronger effect = lower value
# [37] = locus YKL048C, strain ELM1, stronger effect = lower value
# [38] = locus YKL067W, strain YNK1, stronger effect = lower value
# [39] = locus YKL101W, strain HSL1, stronger effect = lower value
# [40] = locus YKL193C, strain SDS22, stronger effect = lower value
# [41] = locus YKL203C, strain TOR2, stronger effect = lower value
# [42] = locus YLR113W, strain HOG1, stronger effect = lower value
# [43] = locus YLR133W, strain CKI1, stronger effect = lower value
# [44] = locus YLR403W, strain SFP1, stronger effect = lower value
# [45] = locus YML070W, strain DAK1, stronger effect = lower value
# [46] = locus YMR001C, strain CDC5, stronger effect = lower value
# [47] = locus YMR205C, strain PFK2 (second series), stronger effect = lower value
# [48] = locus YMR277W, strain FCP1, stronger effect = lower value
# [49] = locus YNL006W, strain LST8, stronger effect = lower value
# [50] = locus YNL020C, strain ARK1, stronger effect = lower value
# [51] = locus YNL161W, strain CBK1, stronger effect = lower value
# [52] = locus YNL183C, strain NPR1, stronger effect = lower value
# [53] = locus YNL207W, strain RIO2, stronger effect = lower value
# [54] = locus YNL222W, strain SSU72, stronger effect = lower value
# [55] = locus YNL307C, strain MCK1 (second series), stronger effect = lower value
# [56] = locus YOL078W, strain AVO1, stronger effect = lower value
# [57] = locus YOL136C, strain PFK27, stronger effect = lower value
# [58] = locus YOR061W, strain CKA2, stronger effect = lower value
# [59] = locus YOR119C, strain RIO1, stronger effect = lower value
# [60] = locus YOR231W, strain MKK1, stronger effect = lower value
# [61] = locus YOR329C, strain SCD5, stronger effect = lower value
# [62] = locus YPL031C, strain PHO85, stronger effect = lower value
# [63] = locus YPL153C, strain RAD53, stronger effect = lower value
# [64] = locus YPL204W, strain HRR25, stronger effect = lower value
# [65] = locus YPL209C, strain IPL1, stronger effect = lower value
# [66] = locus YPL256C, strain CLN2, stronger effect = lower value
# [67] = locus YPR025C, strain CCL1, stronger effect = lower value
# [68] = locus YPR106W, strain ISR1, stronger effect = lower value
# [69] = locus YPR111W, strain DBF20, stronger effect = lower value
# [70] = strain NNK1, stronger effect = lower value
# [71] = strain TSCII, stronger effect = lower value
# [72] = locus YMR263W, strain SAP30, stronger effect = lower value
# [73] = locus YNL153C, strain GIM3, stronger effect = lower value
# [74] = locus YPL055C, strain LGE1, stronger effect = lower value
smiles,measurement,setting,value
N#Cc1c(N)sc2c1CCc1ccccc1-2,normalized growth,[1],0.896
same,normalized growth,[2],0.897 (active)
same,normalized growth,[3],0.898
same,normalized growth,[4],0.896
same,normalized growth,[5],0.905
same,normalized growth,[6],0.899 (active)
same,normalized growth,[7],0.898
same,normalized growth,[8],0.929
same,normalized growth,[9],0.898
same,normalized growth,[10],0.884 (active)
same,normalized growth,[11],0.671 (active)
same,normalized growth,[12],0.905 (active)
same,normalized growth,[13],0.89
same,normalized growth,[14],0.887 (active)
same,normalized growth,[15],0.546 (active)
same,normalized growth,[16],0.596 (active)
same,normalized growth,[17],0.499 (active)
same,normalized growth,[18],0.903
same,normalized growth,[19],0.891
same,normalized growth,[20],0.894 (active)
same,normalized growth,[21],0.833
same,normalized growth,[22],0.884 (active)
same,normalized growth,[23],0.452 (active)
same,normalized growth,[24],0.508 (active)
same,normalized growth,[25],0.545
same,normalized growth,[26],0.479 (active)
same,normalized growth,[27],0.593
same,normalized growth,[28],0.568 (active)
same,normalized growth,[29],0.558 (active)
same,normalized growth,[30],0.894
same,normalized growth,[31],0.508
same,normalized growth,[32],0.918
same,normalized growth,[33],0.605 (active)
same,normalized growth,[34],0.892 (active)
same,normalized growth,[35],0.474 (active)
same,normalized growth,[36],0.458 (active)
same,normalized growth,[37],0.798 (active)
same,normalized growth,[38],0.664 (active)
same,normalized growth,[39],0.66 (active)
same,normalized growth,[40],0.888 (active)
same,normalized growth,[41],0.489 (active)
same,normalized growth,[42],0.806 (active)
same,normalized growth,[43],0.593 (active)
same,normalized growth,[44],0.401 (active)
same,normalized growth,[45],0.642 (active)
same,normalized growth,[46],0.886 (active)
same,normalized growth,[47],0.69 (active)
same,normalized growth,[48],0.88 (active)
same,normalized growth,[49],0.903 (active)
same,normalized growth,[50],0.611 (active)
same,normalized growth,[51],0.898 (active)
same,normalized growth,[52],0.492 (active)
same,normalized growth,[53],0.867 (active)
same,normalized growth,[54],0.897
same,normalized growth,[55],0.508 (active)
same,normalized growth,[56],0.898
same,normalized growth,[57],0.636 (active)
same,normalized growth,[58],0.616 (active)
same,normalized growth,[59],0.506 (active)
same,normalized growth,[60],0.653
same,normalized growth,[61],0.91
same,normalized growth,[62],0.464 (active)
same,normalized growth,[63],0.494 (active)
same,normalized growth,[64],0.491 (active)
same,normalized growth,[65],0.888 (active)
same,normalized growth,[66],0.97
same,normalized growth,[67],0.911
same,normalized growth,[68],0.918
same,normalized growth,[69],0.912
same,normalized growth,[70],0.915
same,normalized growth,[71],0.899
COc1ccc(-c2ccc(N)[n+](CCCC(=O)O)n2)cc1,normalized growth,"locus YAL040C, strain CLN3, stronger effect = lower value",1.05
same,normalized growth,"locus YCL061C, strain MRC1 (second series), stronger effect = lower value",1
same,normalized growth,"locus YDR363W, strain ESC2, stronger effect = lower value",1.01
same,normalized growth,"locus YER002W, strain NOP16, stronger effect = lower value",0.993
same,normalized growth,[72],1.01
same,normalized growth,"locus YMR307W, strain GAS1, stronger effect = lower value",1.01
same,normalized growth,[73],1.03
same,normalized growth,"locus YNL175C, strain NOP13, stronger effect = lower value",1
same,normalized growth,"locus YNL197C, strain WHI3, stronger effect = lower value",1.01
same,normalized growth,"locus YNL224C, strain SQS1, stronger effect = lower value",1.01
same,normalized growth,"locus YOR083W, strain WHI5 (second series), stronger effect = lower value",1.02
same,normalized growth,[74],1.01
COc1ccc(/C(C)=N\NC2=NCCCN2)cc1,normalized growth,"locus YAL013W, strain DEP1, stronger effect = lower value",1
same,normalized growth,"locus YBR229C, strain ROT2, stronger effect = lower value",1.01
same,normalized growth,"locus YCL061C, strain MRC1, stronger effect = lower value",1
same,normalized growth,[8],1.03
same,normalized growth,"locus YDR150W, strain NUM1, stronger effect = lower value",0.999
same,normalized growth,"locus YEL061C, strain CIN8, stronger effect = lower value",0.991
same,normalized growth,"locus YGR078C, strain PAC10, stronger effect = lower value",1
same,normalized growth,[26],0.987
same,normalized growth,"locus YHR087W, strain rtc3, stronger effect = lower value",0.993
same,normalized growth,"locus YJL187C, strain SWE1, stronger effect = lower value",1.01
same,normalized growth,"locus YJR043C, strain POL32, stronger effect = lower value",0.998
same,normalized growth,"locus YJR075W, strain HOC1, stronger effect = lower value",0.986
same,normalized growth,"locus YKL190W, strain CNB1, stronger effect = lower value",0.973
same,normalized growth,"locus YLR039C, strain RIC1, stronger effect = lower value",0.957
same,normalized growth,"locus YLR058C, strain SHM2 (second series), stronger effect = lower value",0.991
same,normalized growth,"locus YLR085C, strain ARP6, stronger effect = lower value",0.982
same,normalized growth,"locus YLR262C, strain YPT6, stronger effect = lower value",0.978
same,normalized growth,"locus YML094W, strain GIM5, stronger effect = lower value",1.08
same,normalized growth,"locus YMR219W, strain ESC1, stronger effect = lower value",0.997
same,normalized growth,[72],1
same,normalized growth,[73],1.01
same,normalized growth,"locus YNL298W, strain CLA4 (second series), stronger effect = lower value",0.966
same,normalized growth,"locus YNL322C, strain KRE1, stronger effect = lower value",1
same,normalized growth,"locus YNR030W, strain Alg12, stronger effect = lower value",0.993
same,normalized growth,[74],1.01
same,normalized growth,"locus YPL241C, strain CIN2, stronger effect = lower value",1.03
same,normalized growth,"locus YPR135W, strain CTF4, stronger effect = lower value",1.04
CCCCCc1ccc(-c2nc(SCC(C)=O)n[nH]2)cc1,normalized growth,[1],0.933
same,normalized growth,[2],0.95
same,normalized growth,[3],0.959
same,normalized growth,[4],0.948
same,normalized growth,[5],0.947
same,normalized growth,[6],0.957
same,normalized growth,[7],0.932
same,normalized growth,[8],0.956
same,normalized growth,[9],0.949
same,normalized growth,[10],0.971
same,normalized growth,[11],0.835
same,normalized growth,[12],0.97
same,normalized growth,[13],0.922
same,normalized growth,[14],0.942
same,normalized growth,[15],0.773
same,normalized growth,[16],0.761
same,normalized growth,[17],0.838
same,normalized growth,[18],0.926
same,normalized growth,[19],0.938
same,normalized growth,[20],0.96
same,normalized growth,[21],0.885
same,normalized growth,[22],0.962
same,normalized growth,[23],0.748
same,normalized growth,[24],0.734
same,normalized growth,[25],0.662
same,normalized growth,[26],0.565 (active)
same,normalized growth,[27],0.636
same,normalized growth,[28],0.825
same,normalized growth,[29],0.799
same,normalized growth,[30],0.937
same,normalized growth,[31],0.658
same,normalized growth,[32],0.846
same,normalized growth,[33],0.85
same,normalized growth,[34],0.953
same,normalized growth,[35],0.73
same,normalized growth,[36],0.721
same,normalized growth,[37],0.688 (active)
same,normalized growth,[38],0.831
same,normalized growth,[39],0.714 (active)
same,normalized growth,[40],0.95
same,normalized growth,[41],0.875
same,normalized growth,[42],0.585 (active)
same,normalized growth,[43],0.86
same,normalized growth,[44],0.829
same,normalized growth,[45],0.784
same,normalized growth,[46],0.94
same,normalized growth,[47],0.864
same,normalized growth,[48],0.932
same,normalized growth,[49],0.947
same,normalized growth,[50],0.856
same,normalized growth,[51],0.958
same,normalized growth,[52],0.767
same,normalized growth,[53],0.947
same,normalized growth,[54],0.948
same,normalized growth,[55],0.826
same,normalized growth,[56],0.963
same,normalized growth,[57],0.82
same,normalized growth,[58],0.8
same,normalized growth,[59],0.779
same,normalized growth,[60],0.661
same,normalized growth,[61],0.949
same,normalized growth,[62],0.749
same,normalized growth,[63],0.688
same,normalized growth,[64],0.702
same,normalized growth,[65],0.96
same,normalized growth,[66],0.6 (active)
same,normalized growth,[67],0.954
same,normalized growth,[68],0.928
same,normalized growth,[69],0.913
same,normalized growth,[70],0.934
same,normalized growth,[71],0.936
